Assay outcomes from PubChem.
In the library only some 10% were active in any assay of this set; here they are far more common.
MCF10A rerep: inducers of DNA re-replication in MCF 10A breast cells; MCF 10A DNA re-replication, Hoechst nuclear intensity, 48 h; Potency, µM (series often up to 46.1 µM), for the others: at the highest dose activity, positive = re-replication, hits mostly activators; 350,000 compounds, 2.9% hits; note: % of control where 0% means no effect; nearly all actives have a fitted effect of over 50% in size
SW480 rerep: induces DNA re-replication in SW480 colon adenocarcinoma cells | Potency, µM (series often up to 46.1 µM), without a hit: at the top dose re-replication activation, most hits filed as activators | SW480 DNA re-replication, Hoechst DNA content imaging, 48 h | 340,000 compounds, 1.8% hits | AID 624297; note: % of control where 0% means no effect; nearly all actives have a fitted effect of over 55% in size
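Image-based read-out: total Hoechst fluorescence of nuclei (405 nm excitation, 500-530 nm emission), with hits raising the fraction of high-intensity nuclei. SW480 colon cells incubated 48 hr with compounds at 37 C.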
RORgamma inh: ROR gamma (mouse) transcription inhibition | P51450 | Drosophila S2 Gal4-RORgamma UAS-luciferase reporter, 20 h | Potency, µM (titrated, usually from 53.6 µM), without a hit: top-dose activity change, negative = inhibition, actives largely listed as inhibitors | 310,000 compounds, 5.4% hits; note: % is set by controls: 0 for no effect and ±100 for the full control effect; nearly all actives have a fitted effect of over 60% in size
Target sequence (P51450 whole entry, looked up, the tested form may be a part): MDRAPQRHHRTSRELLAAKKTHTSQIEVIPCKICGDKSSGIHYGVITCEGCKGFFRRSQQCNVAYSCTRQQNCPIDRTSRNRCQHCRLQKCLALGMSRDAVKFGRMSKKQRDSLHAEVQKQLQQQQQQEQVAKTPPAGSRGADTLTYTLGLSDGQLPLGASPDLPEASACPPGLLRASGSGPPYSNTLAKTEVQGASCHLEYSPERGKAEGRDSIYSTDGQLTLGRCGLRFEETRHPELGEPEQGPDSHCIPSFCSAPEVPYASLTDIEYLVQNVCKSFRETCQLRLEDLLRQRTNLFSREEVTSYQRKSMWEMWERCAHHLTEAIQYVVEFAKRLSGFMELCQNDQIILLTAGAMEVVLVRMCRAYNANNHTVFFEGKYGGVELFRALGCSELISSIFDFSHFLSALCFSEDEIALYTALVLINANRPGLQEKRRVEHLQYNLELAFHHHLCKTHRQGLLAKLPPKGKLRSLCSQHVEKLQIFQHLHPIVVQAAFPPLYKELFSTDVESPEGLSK
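Using a luciferase readout, inhibitors were identified by reduced reporter activity in Drosophila cells coexpressing a copper-inducible Gal4–ROR gamma fusion and UAS-driven Photinus luciferase, incubated 20 hr after 700 uM copper sulfate.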
VP16 counter: Gal4-VP16 reporter inhibition counter-screen. Potency, µM (top dose mostly 53.6 µM), for the others: at the highest dose activity, negative = inhibition, most hits filed as inhibitors. 310,000 compounds, 3.5% hits. Drosophila S2 Gal4-VP16 UAS-luciferase, luminescence, 20 h;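 note: Gal4-VP16 expression switched on by copper sulfate through the metallothionein promoter; % is set by controls: 0 for no effect and ±100 for the full control effect; nearly all actives have a fitted effect of over 50% in size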
ELG1 repair inh: blocks ELG1-dependent DNA repair in HEK293T cells. HEK293T ELG1-luciferase reporter, luminescence, 16 h; DNA damage induced by 5-fluorouridine. Potency, µM (top dose mostly 46.1 µM), for the others: top-dose activity change, negative = inhibition, usual class: inhibitors. 330,000 compounds, 2.3% hits. AID 504467; note: % is set by controls: 0 for no effect and ±100 for the full control effect; nearly all actives have a fitted effect of over 55% in size
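DMSO vehicle served as the neutral condition. Each well held 2,000 cells given 5-fluorouridine plus compound; after 16 hr at 37 °C/5% CO2, ONE-Glo was added and luciferase measured 30 min later.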
Active calls of the source: *; [ ] = remark or other dose. Calls come from the whole dose curve; as a rule, active = well fitted curve in the direction sought with a large enough effect; inconclusive = small, poorly fitted or top-dose-only effect, or another doubt; inactive = no such curve, though single readings can be large; an effect the other way counts as inactive or inconclusive. Potency is the fitted concentration of half-maximal effect.

What do the screens show for `O=C1/C(=C/c2ccccc2F)SC(=S)N1CCC(=O)N1CCCCC1CCO` (stereo not given)?
MCF10A rerep: 23µM*; SW480 rerep: inconclusive; RORgamma inh: -21%; VP16 counter: -3%; ELG1 repair inh: -8%

How did COc1cccc(/C=C2\SC(=S)N(CCC(=O)N3CCCCC3)C2=O)c1 do in these assays?
MCF10A rerep: 10µM*; SW480 rerep: -2%; RORgamma inh: -3%; VP16 counter: 5%; ELG1 repair inh: -5%

How did O=C(NC(=S)NN1CCCCC1c1cccnc1)c1ccc(Br)cc1 (stereo not given) do in these assays?
MCF10A rerep: 9%; SW480 rerep: 0%; RORgamma inh: 1.1µM*; VP16 counter: 1.4µM*; ELG1 repair inh: inconclusive

How did CCCCCCC1CC(=O)NC(=S)N1 (stereo not given) do in these assays?
MCF10A rerep: 1%[9.22 µM]; SW480 rerep: -2%; RORgamma inh: 8.9µM*; VP16 counter: inconclusive; ELG1 repair inh: 0%

How did CC(=O)Nc1nc2nc(-c3ccccc3)cc(-c3ccccc3)n2n1 do in these assays?
MCF10A rerep: 5%; SW480 rerep: -5%; RORgamma inh: 2%; VP16 counter: -7%; ELG1 repair inh: -26%

Results for CCCn1nc(C(=O)Nc2nc3ccccc3[nH]2)c2ccccc2c1=O ?
MCF10A rerep: inconclusive; SW480 rerep: 2%; RORgamma inh: 13µM*; VP16 counter: 20µM*; ELG1 repair inh: inconclusive

Results for COC(=O)C1=C(C)N(C)C(=O)/C1=C\c1ccco1 ?
MCF10A rerep: 3%; SW480 rerep: -3%; RORgamma inh: 0%; VP16 counter: -2%; ELG1 repair inh: -3%

Results for C/C(=N\NC(=S)NCc1ccccc1)c1ccc(C)o1 ?
MCF10A rerep: inconclusive; SW480 rerep: 26%; RORgamma inh: 2.2µM*; VP16 counter: 7.1µM*; ELG1 repair inh: 15%

Results for Cc1cccc(Cc2c(C)[nH]c(=O)c(C#N)c2C)c1 ?
MCF10A rerep: inconclusive; SW480 rerep: -51%; RORgamma inh: -31%; VP16 counter: 11%; ELG1 repair inh: 17%

What do the screens show for `Cc1ccc(/C=N/N=C2/NC(=O)CS2)o1`?
MCF10A rerep: -5%; SW480 rerep: -7%; RORgamma inh: 13µM*; VP16 counter: inconclusive; ELG1 repair inh: inconclusive

How did O=C(Nc1ccc(Cl)cn1)c1ccc(-c2ccc(Cl)c(Cl)c2)o1 do in these assays?
MCF10A rerep: 18µM*; SW480 rerep: 1%

How did CN(c1cccc(NC(=O)c2ccc(N(C)S(=O)(=O)c3ccccc3)cc2)c1)S(C)(=O)=O do in these assays?
MCF10A rerep: inconclusive; SW480 rerep: 17%; RORgamma inh: inconclusive; VP16 counter: -11%; ELG1 repair inh: 16µM*

Results for CC(=O)c1ccc(NC(=S)NN2C(C)CCCC2C)cc1 (stereo not given) ?
MCF10A rerep: 10%; SW480 rerep: 4%; RORgamma inh: 8.9µM*; VP16 counter: inconclusive; ELG1 repair inh: -5%

What do the screens show for `Oc1ccc(C=NNc2ccccn2)c(O)c1`?
MCF10A rerep: 16µM*; SW480 rerep: inconclusive

Results for CCCCn1nc(C(=O)NCC(c2cccs2)N2CCOCC2)c2ccccc2c1=O (stereo not given) ?
MCF10A rerep: 7%; SW480 rerep: -36%; ELG1 repair inh: 18µM*

Results for COc1cc(Cl)c(C)cc1NC(=O)COC(=O)C1=NN(c2ccccc2)C(=O)CC1 ?
MCF10A rerep: -7%; SW480 rerep: -22%; ELG1 repair inh: 17%

What do the screens show for `CC(c1nc2ccccc2n1Cc1ccccc1)N1CCCCC1` (stereo not given)?
MCF10A rerep: inconclusive; SW480 rerep: 5%; RORgamma inh: 14µM*; VP16 counter: inconclusive; ELG1 repair inh: 5%
